According to PubChem BioAssay AID720540 (National Center for Advancing Translational Sciences (NCATS), 2013):
Out of some 1,300 compounds screened, about 460 (35%) were called active. Inconclusive results (about 39%) are left out. Some of the results follow. A number with no mark means an inactive call. The call rests on the fitted dose curve; in most records, active means well fitted inhibition curve with a large enough effect; inconclusive means small, poorly fitted or top-dose-only effect; inactive means flat fitted curve, though single readings scatter.
Further: nearly all actives have a fitted effect of over 65% in size.
Potency means the concentration at half of the fitted maximal effect.
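Wherever activity change, negative = inhibition is given: 0% = DMSO wells and -100% = EGTA control giving full inhibition.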

What follows are molecules tested against Protein phosphatase EYA2 (Homo sapiens) (UniProt O00167) (assay: qHTS for Inhibitors of the Phosphatase Activity of Eya2: Confirmatory Assay for Cherry-picked Compounds). Conditions: purified EYA2 phosphatase activity, qHTS confirmation; series mostly up to 46.1 µM; activity change, negative = inhibition: at the top concentration.
Sequence of Protein phosphatase EYA2 (Homo sapiens) (O00167 whole entry, looked up): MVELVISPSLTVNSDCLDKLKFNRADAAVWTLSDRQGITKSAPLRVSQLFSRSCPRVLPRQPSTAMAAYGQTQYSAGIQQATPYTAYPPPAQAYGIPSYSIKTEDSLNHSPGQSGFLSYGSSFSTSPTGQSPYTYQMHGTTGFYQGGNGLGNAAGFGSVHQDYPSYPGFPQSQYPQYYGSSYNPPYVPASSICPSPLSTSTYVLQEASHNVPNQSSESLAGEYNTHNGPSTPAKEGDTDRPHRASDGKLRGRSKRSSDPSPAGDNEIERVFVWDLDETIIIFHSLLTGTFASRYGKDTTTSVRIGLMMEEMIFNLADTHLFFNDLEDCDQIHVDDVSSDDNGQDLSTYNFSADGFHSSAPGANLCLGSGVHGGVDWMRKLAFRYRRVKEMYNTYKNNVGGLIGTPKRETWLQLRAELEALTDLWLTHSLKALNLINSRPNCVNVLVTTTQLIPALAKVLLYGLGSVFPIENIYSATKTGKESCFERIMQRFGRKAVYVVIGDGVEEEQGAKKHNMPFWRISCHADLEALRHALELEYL
In short: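 Eya2 (0.2 uM working solution) preincubated 10 min at room temperature with compound in pH 7.5 HEPES buffer with MgCl2, BSA, DTT. OMFP added (50 uM working solution), 10 min more; fluorescence 485/525 nm, normalized to EGTA and DMSO.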
In the case of `COc1ccc(-c2c(N)cnc(C(=O)O)c2C)c(OCc2ccccc2)c1OC`, the Potency is reported as 19 µM (active).
For `O=S(=O)(Nc1cccc(-c2cn3cccnc3n2)c1)c1ccc(F)cc1`, the Potency was 13.5 µM (active).
In the case of `O=c1cc2oc3cc(O)c(O)cc3c(-c3ccccc3[N+](=O)[O-])c-2cc1O`, the Potency is reported as 16.9 µM (active).
`COc1cc(OC)c(OC)cc1/C=C/c1nccc2ccccc12` was tested, and the Potency was 7.57 µM (active).
For `COc1ccc(C(=O)Nc2nc(-c3ccccn3)cs2)cc1S(=O)(=O)N1CCOCC1`, the Potency was 1.51 µM (active).
With `Cc1c(CC(=O)NCCCC(=O)O)c(=O)oc2cc3occ(-c4ccccc4)c3cc12` the Potency was 19 µM (active).
With `Oc1c(C(Nc2nc3ccccc3s2)c2ccco2)ccc2cccnc12` (stereo not drawn) the Potency was 9.53 µM (active).
In the case of `CCOc1ccc(NC(=O)c2sccc2-n2cccc2)cc1`, the “activity change, negative = inhibition” value is reported as -22.2%.
For `Cc1cc2nc(/N=C(\N)NC(=O)N3c4ccccc4Sc4ccccc43)nc(C)c2cc1C`, the “activity change, negative = inhibition” value was -24.6%.
With `COC(=O)c1ccc(NC(=O)c2ccc3c(c2)C(=O)N(Cc2cccnc2)C3=O)cc1` the “activity change, negative = inhibition” value was -19.5%.
With `CC12CC3(C)CC(C)(C1)CC(C(=O)NC(=S)N1CCOCC1)(C2)C3` the “activity change, negative = inhibition” value was -20%.
In the case of `CCN(CC)CCNC(=O)c1ccc(N)cc1`, the “activity change, negative = inhibition” value is reported as -4.89%.
`CC(C)OCCCNC(=O)c1ccccc1NC(=O)C1=CSCCO1` was tested, and the “activity change, negative = inhibition” value was -8.43%.
With `COc1ccc(N(CC(=O)N2CCCCC2)S(=O)(=O)c2c(C)nn(C)c2C)cc1` the “activity change, negative = inhibition” value was -2.46%.
In the case of `Cc1cc(Nc2ccc([N+](=O)[O-])cc2)c2ccccc2n1`, the “activity change, negative = inhibition” value is reported as -15.4%.
In the case of `Cc1c(CCC(=O)NCCCCCC(=O)O)c(=O)oc2cc3occ(-c4ccccc4)c3cc12`, the Potency is reported as 15.1 µM (active).
With `COc1cc(OC)c(OC)cc1/C=C1\C=Cc2ccccc21` the Potency was 8.49 µM (active).
With `CCOC(=O)Cc1nnc(NC(=O)CSc2nnc3c4ccccc4n(C)c3n2)s1` the Potency was 16.9 µM (active).
In the case of `Cc1ccc(C(=O)Oc2ccc(C(=O)COC(=O)c3cnccn3)cc2)cc1`, the Potency is reported as 0.478 µM (active).
With `Cc1ccc(Nc2nc(NCCO)nc3c2cnn3C)cc1Cl` the Potency was 7.57 µM (active).
For `CCc1c(C)nc(Nc2nc(C)c3ccc(OC)cc3n2)[nH]c1=O`, the Potency was 3.79 µM (active).
In the case of `CS(=O)(=O)c1ccc(C(=O)Nc2nc(-c3ccco3)c(-c3ccco3)s2)cc1`, the Potency is reported as 12 µM (active).
With `CCN1C(=O)/C(=C2/C=Cc3ccccc3N2CC)SC1=S` the Potency was 3.79 µM (active).
With `O=C1c2cccc3cccc(c23)C(=O)N1CCCN1CCN(c2ccc(F)cc2)CC1` the Potency was 15.1 µM (active).
For `Brc1ccc(CSc2ccc3nnc(-c4ccccn4)n3n2)cc1`, the Potency was 19 µM (active).
In the case of `O=C(NNC(=O)c1cc2cc(Br)ccc2oc1=O)c1ccc(O)cc1`, the “activity change, negative = inhibition” value is reported as -7.2%.
With `O=C(/C=C\c1ccccc1)Oc1cccc2cccnc12` the Potency was 7.57 µM (active).
For `FC(F)(F)c1ccc(CN2C[C@@H]3C(c4ccc(Cl)nc4)C4(c5cccnc5)CC3(C4)[C@H]2c2ccccc2)cc1` (stereo partly drawn), the “activity change, negative = inhibition” value was -20.4%.
In the case of `CCn1ccnc1CNCc1cn(-c2cc(C)ccc2C)nc1-c1ccccc1`, the Potency is reported as 15.1 µM (active).
For `CC1(C)CC(=O)C(C2C3=C(CC(C)(C)CC3=O)Oc3c(Br)cc(Br)cc32)=C(O)C1` (stereo not drawn), the Potency was 3.79 µM (active).
`CCc1ccc2[nH]c3nc(SCC(=O)NCC4CCCO4)nnc3c2c1` (stereo not drawn) was tested, and the Potency was 6.01 µM (active).
With `O=C(O)c1ccc(Nc2nc(-c3ccccc3)nc3ccccc23)cc1` the Potency was 8.49 µM (active).
In the case of `CC1(C)Nc2cccc3c(N=Nc4ccc(N=Nc5ccccc5)c5ccccc45)ccc(c23)N1`, the Potency is reported as 3.01 µM (active).
`O=C(O)c1ccc(-c2ccc(/C=c3/sc4nc5ccccc5n4c3=O)o2)cc1Cl` was tested, and the Potency was 5.36 µM (active).
With `O=C(O)c1ccccc1-c1ccccc1C(=O)Nc1ccc2c(c1)[nH]c(=O)c1ccccc12` the Potency was 7.57 µM (active).
In the case of `COc1ccc(S(=O)(=O)N2CCN(C(=O)c3cc4c(s3)CCC4)CC2)cc1`, the “activity change, negative = inhibition” value is reported as -25.3%.
`CC1C=CCC2C(=O)N(c3ccc(OC(=O)c4cccs4)cc3)C(=O)C12` (stereo not drawn) was tested, and the Potency was 3.38 µM (active).
For `CN(C)c1ccc(C=C2c3ccccc3-c3ccccc32)cc1`, the Potency was 7.57 µM (active).
With `O=C(O)CC(C(=O)O)N1C(=O)/C(=C/C=C/c2ccco2)SC1=S` (stereo not drawn) the Potency was 3.79 µM (active).
In the case of `Cn1c(=O)c2cc(S(=O)(=O)Nc3cccc(F)c3)ccc2n(C)c1=O`, the “activity change, negative = inhibition” value is reported as -21.5%.
`Cc1ccc(-c2csc(NC(=O)c3ccccc3F)c2C(=O)O)cc1` was tested, and the Potency was 7.57 µM (active).
`CCC(=O)NC(c1ccc(OC)c(OC)c1)c1cc(Cl)c2cccnc2c1O` (stereo not drawn) was tested, and the Potency was 1.69 µM (active).
With `CC(=O)Nc1ccc(OC(=O)c2cc3cc(Br)ccc3oc2=O)cc1` the Potency was 7.57 µM (active).
`C[C@H](CCC(=O)NCC(=O)O)[C@H]1CC[C@H]2[C@@H]3[C@H](O)C[C@@H]4C[C@H](O)CC[C@]4(C)[C@H]3C[C@H](O)[C@]12C` was tested, and the “activity change, negative = inhibition” value was -6.72%.
With `NCC(=O)Nc1ccc(Cl)cc1C(=O)c1ccc[nH]1` the “activity change, negative = inhibition” value was -11.7%.
With `CCN(CC)S(=O)(=O)c1cc(OC)ccc1N=Nc1ccc(O)c2ncccc12` the Potency was 1.35 µM (active).
In the case of `Cc1c(C(=O)/C=C/N(C)C)nnn1-c1ccc(Cl)cc1Cl`, the “activity change, negative = inhibition” value is reported as -1.95%.
In the case of `CC(=O)Oc1ccc(N2C(=O)c3cccc4c([N+](=O)[O-])ccc(c34)C2=O)cc1`, the “activity change, negative = inhibition” value is reported as -22.5%.
In the case of `Cc1cc(C(=O)c2ccccc2)cc(C)c1O`, the Potency is reported as 1.9 µM (active).
`O=C(NN=C1CCCC1)c1[nH]c2ccc(Br)cc2c1-c1ccccc1` was tested, and the “activity change, negative = inhibition” value was -27.5%.
In the case of `COc1cc2c(cc1OC)-c1cc(Nc3ccc(F)cc3)nc(=O)n1CC2`, the Potency is reported as 2.39 µM (active).
`COc1ccc2[nH]cc(CCn3ccc(O)c(C/C=C/c4ccccc4)c3=O)c2c1` was tested, and the Potency was 21.3 µM (active).
In the case of `CC(C)C(=O)NC(c1ccc(Cl)cc1Cl)c1ccc2cccnc2c1O` (stereo not drawn), the Potency is reported as 5.36 µM (active).
In the case of `NC(=O)C1CCN(c2oc(-c3cccs3)nc2S(=O)(=O)c2ccc(Br)cc2)CC1`, the “activity change, negative = inhibition” value is reported as -28.4%.
`O=C(NC1CC1)c1ccc2nc(-c3ccco3)c(-c3ccco3)nc2c1` was tested, and the Potency was 13.5 µM (active).
With `O=C(CCS(=O)(=O)c1ccc(Br)cc1)N1CCCCCC1` the “activity change, negative = inhibition” value was -25.4%.
With `O=C1C(NS(=O)(=O)c2cccs2)=C(N2CCN(Cc3ccccc3)CC2)C(=O)c2ccccc21` the Potency was 13.5 µM (active).
`COc1ccc(NC(=O)c2ccc(CN3CCc4ccccc4C3)cc2)c(OC)c1` was tested, and the “activity change, negative = inhibition” value was -24.9%.
For `CN(C)c1ccc(/C=C2\c3ccccc3-c3ccc(N(C)C)cc32)cc1`, the Potency was 5.36 µM (active).
With `Cc1nn(C)c(Cl)c1CN1CCCC(CO)(Cc2cccc(Cl)c2)C1` (stereo not drawn) the “activity change, negative = inhibition” value was -16.1%.
In the case of `CCOc1ccc(/C=C2\SC(=S)N(CCC(=O)Nc3ccc(C(=O)O)cc3)C2=O)cc1`, the Potency is reported as 19 µM (active).
With `O=S(=O)(c1ccc(Cl)cc1)N1CCOCC1` the “activity change, negative = inhibition” value was 0.87%.
With `COc1ccccc1C(=O)Nc1c[nH]c(=O)[nH]c1=O` the “activity change, negative = inhibition” value was -25.1%.
